Screens deposited in PubChem BioAssay by National Center for Advancing Translational Sciences (NCATS).
Only some compounds are listed: those with a hit (about 1.3% of all), similar ones and a draw of the others.
AmpC detergent: qHTS Inhibitors of AmpC Beta-Lactamase (assay with detergent); AmpC hydrolysis of nitrocefin, absorbance 480 nm, 0.01% Triton; Potency, µM (series often up to 114 µM), inactives show at the top dose activity change, negative = inhibition, hits mostly inhibitors; actives 0.041% (n = 370,000);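 further: 0% = no-compound wells and -100% = no-enzyme wells; nearly all actives have a fitted effect of over 25% in size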
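AmpC (5.3 nM in the dispensed reagent) in 20 mM phosphate pH 7.0 with 0.01% (detergent screen) or 0.0001% Triton X-100 was preincubated with compounds for 15 min at room temperature. Nitrocefin was then added from an 800 uM solution, and hydrolysis was followed at 480 nm.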
LmPK inh: qHTS Assay for Inhibitors of Leishmania Mexicana Pyruvate Kinase (LmPK); Q27686; purified LmPK, Kinase-Glo ATP luminescence, 1 h; Potency, µM (series often up to 57.5 µM), for inactives: top-dose activity change, negative = inhibition, usual class: inhibitors; actives 0.37% (n = 290,000); AID 1721, 2009
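Purified LmPK (0.1 nM) with 0.5 mM PEP and 0.1 mM ADP in imidazole buffer pH 7.2 with MgCl2/KCl, 1 h at room temperature. ATP formed was read by luciferase luminescence and normalized to no-enzyme and uninhibited controls.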
AmpC inh no detg: qHTS Inhibitors of AmpC Beta-Lactamase (assay without detergent); P00811; AmpC nitrocefin hydrolysis, absorbance 480 nm, 0.0001% Triton; Potency, µM (highest dose often 57.1 µM), for the others: top-dose activity change, negative = inhibition, actives largely listed as inhibitors; actives 0.52% (n = 330,000);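 further: plate controls were no compound for no effect and no enzyme for full effect; nearly all actives have a fitted effect of over 20% in size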
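20 mM phosphate pH 7.0 + 0.01% (detergent screen) or 0.0001% Triton X-100; 5.3 nM AmpC reagent; cpd preinc 15 min RT; nitrocefin (800 uM stock) to start; A480 q20 s × 4 min; Activity was normalised to no-enzyme and no-compound control wells.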
FBPA Giardia inh: qHTS Assay for Inhibitors of Fructose-1,6-bisphosphate Aldolase from Giardia Lamblia; A8B2U2; purified Giardia FBPA; Potency, µM (doses to about 59.6 µM), for inactives: at the top dose activity, negative = inhibition, hits mostly inhibitors; actives 0.71% (n = 290,000); further: nearly all actives have a fitted effect of over 55% in size
Target sequence (A8B2U2 whole entry, looked up): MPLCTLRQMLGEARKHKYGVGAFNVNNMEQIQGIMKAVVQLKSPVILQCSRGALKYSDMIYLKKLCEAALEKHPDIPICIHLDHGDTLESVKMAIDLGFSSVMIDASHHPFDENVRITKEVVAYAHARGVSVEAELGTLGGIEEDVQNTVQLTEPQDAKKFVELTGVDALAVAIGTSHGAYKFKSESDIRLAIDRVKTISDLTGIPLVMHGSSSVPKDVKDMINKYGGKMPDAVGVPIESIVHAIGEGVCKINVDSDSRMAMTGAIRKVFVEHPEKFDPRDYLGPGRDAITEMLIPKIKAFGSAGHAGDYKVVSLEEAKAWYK
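40 nM FBPA preincubated 10 min at RT with compound (up to 57.5 uM final), then substrate plus GAPDH/TPI/NAD/arsenate coupling and diaphorase/resazurin added. Fluorescence read after 20 min at RT, 525/598 nm.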
AMA1-RON2 inh: qHTS for Inhibitors of AMA1-RON; Towards Development of Antimalarial Drug Lead: Primary Screen. AlphaScreen AMA1-biotinylated RON2 peptide binding. Plasmodium falciparum AMA1 (3D7) - RON2 peptide interaction. actives 0.2% (n = 360,000). Potency, µM (doses to about 58.2 µM), for inactives: at the highest dose activity change, negative = inhibition, most hits filed as inhibitors;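 further: 0% = vehicle wells and -100% = peptide control; nearly all actives have a fitted effect of over 45% in size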
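AMA1 (3D7) with his tag at 25 nM final met compounds first, then biotinylated RON2 peptide at 25 nM; detection used donor plus acceptor beads, 10 µg/mL apiece, read by AlphaScreen after 30 min at room temperature.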
Starred values were filed as active, the others as inactive; u = inconclusive; x = no result shown; [ ] = dose if it differs, or a comment. The call rests on the fitted dose curve; in most records, active means well fitted curve in the direction sought with a large enough effect; inconclusive means small, poorly fitted or top-dose-only effect, or another doubt; inactive means no such curve, though single readings can be large; an effect the other way counts as inactive or inconclusive. Unless noted, on the % scale 0 is the no-effect control and ±100 the full control effect; potency means the concentration at half of the fitted maximal effect.

SMILES | AmpC detergent | LmPK inh | AmpC inh no detg | FBPA Giardia inh | AMA1-RON2 inh
CCOC(=O)C1CCCN(c2c(NCCCN(CC)c3ccccc3)c(=O)c2=O)C1 (configuration not stated) | 1.9% | -1.6% | u | 0.5% | 3.5%
COc1ccc(N=C2C(=Nc3ccc(OC)cc3)N(c3ccc(OC)cc3)C(=S)N2c2ccccc2)cc1 | -4.3% | 6.8% | -30.9% | 0.5% | -11.9%
O=C(Nc1cccc(S(=O)(=O)N2CCCCC2)c1)c1ccc(S(=O)(=O)C(F)F)cc1 | -14.0% | -1.8% | 22.4µM* | -9.1% | -13.4%
N#CCC(=O)Nc1ncc(Cc2ccccc2Cl)s1 | -8.3% | -0.7% | 17.8µM* | 0.6% | 106.8%
Cc1ccsc1C(=O)Nc1ccc(C(=O)O)cc1 | -8.0% | 14.1µM* | -17.6% | 6.8% | -3.9%
COc1ccc(C2CC(c3ccccc3)Oc3ccc(C(C)(C)C)cc32)cc1 (configuration not stated) | x | x | x | 2.0% | x
C=CCN1C(=O)CS/C1=C(\C#N)S(=O)(=O)c1ccc(C)cc1 | -12.1% | -9.4% | 14.1µM* | -13.2% | -7.5%
Cc1cc(C)nc(Nc2ncc(O)n2-c2ccc(C)c(Cl)c2)n1 | -2.3% | -0.7% | 0.316µM* | -0.3% | 29.5%
O=C(NCCc1ccccc1)Nc1nnc([C@@H]2C[C@H](O)[C@@H](CO)O2)s1 | x | x | x | x | -0.5%
COc1ccc2cc(CCNC(=O)c3ccc4c(c3)OCO4)c(=O)[nH]c2c1 | u | 10.2% | 2.82µM* | 13.3% | -1.6%
O=C(Nc1ccc(S(=O)(=O)N2CCCC2)cc1)c1cccc(OC(F)F)c1 | -17.7% | x | 31.6µM* | x | -13.3%
O=C(Nc1ccc(OC(=O)c2ccco2)cc1)c1ccco1 | -5.0% | 14.1µM* | -23.7% | -5.6% | 0.2%
O=C1C=C(Nc2ccccc2)c2ccccc2C1=O | u | -11.5% | -27.0% | u | -2.4%
CCN(CC)S(=O)(=O)c1ccc(C(=O)NCc2ccc3[nH]c4c(c3c2)CCCC4)cc1 | -13.4% | -2.7% | 25.1µM* | -5.2% | -13.3%
CN(CC(=O)NCC1CCCO1)S(=O)(=O)c1ccc2ccccc2c1 (configuration not stated) | x | x | x | x | -11.5%
CCCN1CCC(=O)N(C(CSc2ccc(OC)cc2)c2ccccc2)CC1 (configuration not stated) | x | x | x | -2.2% | x
O=c1[nH]c(=S)n(C2CC2)c(O)c1/C=N/Nc1ccccc1 | -11.3% | 2.1% | 12.6µM* | u | 28.1%
O=C(COC(=O)c1ccc(NS(=O)(=O)c2cccs2)cc1O)Nc1nc2ccccc2s1 | 1.1% | 0.5% | 1.58µM* | 3.5% | -7.4%
Oc1ccc(/C=N/Nc2ccnc3cc(Cl)ccc23)cc1O | -7.6% | 5.7% | 11.2µM* | -8.4% | 2.3%
C=Cc1ccc(N=Cc2c(O)ccc3ccccc23)cc1 | -2.5% | 0.3% | -28.4% | 14.1µM* | 4.1%
CCCCC(=O)N(Cc1ccc(-c2ccccc2-c2nn[nH]n2)cc1)C(C(=O)O)C(C)C (configuration not stated) | x | x | x | -9.0% | x
COc1ccc(NC(=O)CCn2c(=O)c3cccn3c3cccnc32)c(OC)c1 | 3.5% | x | x | x | x
CCOC(=O)N1CCC(NC(=O)c2ccc3snnc3c2)CC1 | u | 1.9% | 44.7µM* | 0.3% | 25.8%
Cc1ccc(C)c(SCC(=O)Nc2cccc(S(=O)(=O)NC3=NCCCCC3)c2)c1 | -11.3% | -2.2% | -37.5% | -5.1% | -7.6%[2.32 µM]
O=C(O)c1ccccc1-c1ccc(/C=c2\sc3nc4cc(Br)cnc4n3c2=O)o1 | -0.1% | 8.9% | -38.0% | -25.1% | 10.6µM*
CN(C)c1ccc(C(=O)Nc2cccc(S(=O)(=O)N3CCCC3)c2)cc1 | -15.3% | x | 28.2µM* | x | 1.3%
COc1ccc(CC(=O)Nc2ccc(S(=O)(=O)N3CCCC3)cc2)c(OC)c1 | -0.4% | x | -25.4% | x | -9.5%
Cc1cc(NC(=O)c2ccc3c(c2)OCO3)ccc1NC(=O)c1ccco1 | -12.5% | 14.1µM* | -29.7% | -19.8% | u
